Test results published in PubChem BioAssay.

Test: binders of probe aFST on microarray, primary screen, stem cell growth factor project, biochemical, small-molecule microarray, fluorescence 635/667 (AID 1086);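 further: score merges 667 nm fluorescence with signal-to-noise of each printed compound spot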
Conditions: higher = more signal

Compound | composite z-score
Cc1ccc(S[C@]2(C(=O)NCc3ccccc3)CC(=O)N(Cc3ccccc3)[C@@H]2c2ccc(CO)cc2)cc1 | -0.0886
C=C(C(=O)CC[C@H](OC(C)=O)c1ccc(OCCO)cc1)C(C)C | 0.0745
Cc1ccc(S[C@]2(C(=O)NCC(C)C)CC(=O)N(Cc3ccccc3)[C@@H]2c2ccc(CO)cc2I)cc1 | -0.325
O=C1N(CCS(=O)(=O)c2ccccc2)c2ccccc2C[C@@]12COC(c1ccc(OCCCO)cc1)=N2 | 0.971
CCOC(=O)C[C@H]1[C@H](OC(=O)c2ccc(-c3ccccc3)cc2)[C@@H](NC(=O)Cc2ccc(OC)cc2)c2cc(OCCCO)ccc2N1C(=O)c1ccc2ccccc2n1 | 0.484
C=CCNC(=O)[C@@H]1[C@H]2C(=O)O[C@H](c3ccccc3)[C@H](c3ccccc3)N2[C@H](c2ccc(OCCO)cc2)[C@@]12C(=O)Nc1ccccc12 | 0.627
COCCOC(=O)N1C(=O)[C@@]2(c3cc(C#CCNC(N)=O)ccc31)[C@H](c1ccccc1OCCO)N1[C@H](c3ccccc3)[C@H](c3ccccc3)OC(=O)[C@H]1[C@@H]2C(N)=O | 0.477
COC(=O)[C@@]1(Cc2ccc(F)cc2)[C@H]2c3cc(C(=O)N4CCCC4)n(Cc4cccc5ccccc45)c3C[C@H]2CN1C(=O)c1ccccc1 | 0.558
CC(C)CNC(=O)[C@@]1(c2ccc([N+](=O)[O-])cc2)CC(=O)N(CC23CC4CC(CC(C4)C2)C3)[C@@H]1c1ccc(CO)cc1 | -0.0554
CC1=C2[C@@H](CCc3ccccc3)OB(O)C[C@@H]2n2c(=O)n(-c3ccccc3)c(=O)n2C1 | 0.156
CCOC(=O)C[C@H]1[C@H](OC(=O)Cc2ccc3c(c2)OCO3)[C@@H](NC(=O)C2CCCCC2)c2cc(OCCCO)ccc2N1C(=O)Cc1ccc(OC)cc1 | 0.364
O=C(CS)NCCCCCCNC(=O)[C@H]1C[C@H]2C(=O)NCC(=O)N2[C@H]1c1ccc(O)cc1 | -0.346
C[N+](C)(C)CCCCCCNC(=O)[C@H]1C[C@H]2C(=O)N3CCC[C@H]3C(=O)N2[C@H]1c1ccc(O)cc1 | -0.106
C[C@H]1NC(=O)[C@H](Cc2ccccc2)NC(=O)[C@@]23C(=O)N[C@@H](Cc4ccccc4)C2[C@H](C)[C@@]2(C)O[C@H]2C3/C=C/C/C=C\CNC1=O (some centres not stated) | -0.146
CS(=O)(=O)CCOC(=O)C1=CC(c2ccc(CO)cc2)=CC(C2CC2)N(Cc2cc3c(cc2Br)OCO3)C=C1C(=O)OCCS(C)(=O)=O (configuration not stated) | 0.566
[N-]=[N+]=NCc1ccccc1C[C@@]1(C(=O)N2CCOCC2)N=C(c2ccc(OCCCO)cc2)O[C@@H]1c1ccccc1CN=[N+]=[N-] | 1.57
CN1C=C(C(=O)OCCS(C)(=O)=O)C(C(=O)OCCS(C)(=O)=O)=CC(CCCO)=CC1C1CC1 (configuration not stated) | -0.0228
C=CCOC(=O)[C@H]1[C@@H]2C(=O)O[C@@H](c3ccccc3)[C@@H](c3ccccc3)N2[C@@H](c2ccc(OCCOC(=O)[C@@H]3C[C@@H]4C(=O)NCC(=O)N4[C@@H]3c3ccc(O)cc3)cc2)[C@]12C(=O)Nc1ccccc12 | -0.112
O=C1C=CC(=O)[C@@H]2CC(COc3ccccc3)=C3[C@@H](CCc4ccccc4)OB(O)C[C@@H]3[C@H]12 | -0.467
CCOC(=O)C1=C[C@@H](C(C)C)N(S(=O)(=O)c2ccc(C)cc2)[C@H]1c1ccc(C(C)C)cc1 | 0.937
CCOC(=O)C[C@H]1[C@H](OC(=O)c2ccc(-c3ccccc3)cc2)[C@@H](NC(=O)c2ccc3ccccc3c2)c2cc(OCCCO)ccc2N1C(=O)Cc1ccc(OC)cc1 | 0.628
CCOC(=O)C[C@H]1[C@H](OC(=O)c2ccccc2-c2ccccc2)[C@@H](NC(=O)c2ccc3ccccc3c2)c2cc(OCCCO)ccc2N1C(=O)c1ccc2ccccc2n1 | 0.484
COCCOC(=O)N1C(=O)[C@@]2(c3cc(C#CC4=CCCCC4)ccc31)[C@H](C(=O)NC[C@H](O)c1ccccc1)[C@H]1C(=O)O[C@H](c3ccccc3)[C@H](c3ccccc3)N1[C@@H]2c1ccc(O)cc1 | 0.353
C=C(COC)C(=O)CC[C@H](OC(C)=O)c1cccc(OCCO)c1 | -0.392
N[C@@H](Cc1ccccc1)Cn1cc(-c2ccccc2)nn1 | 0.746
O=C1O[C@@H](c2ccccc2)[C@@H](c2ccccc2)N2[C@@H](c3ccc(OCCO)cc3)[C@]3(C(=O)Nc4ccc(C#CC5=CCCCC5)cc43)[C@@H](C(=O)O)[C@H]12 | 0.492
COCCOC(=O)N1C(=O)[C@@]2(c3cc(C#CCC(C(=O)OC)C(=O)OC)ccc31)[C@H](C(=O)N1CCCCCCC1)[C@H]1C(=O)O[C@H](c3ccccc3)[C@H](c3ccccc3)N1[C@@H]2c1ccc(OCCO)cc1 | 3.4
